Results on 40 sequences are retold here after the supplement of paper PMC10681739.

This assay addresses T1, ETS1 (UniProt P14921).
T1 sequence: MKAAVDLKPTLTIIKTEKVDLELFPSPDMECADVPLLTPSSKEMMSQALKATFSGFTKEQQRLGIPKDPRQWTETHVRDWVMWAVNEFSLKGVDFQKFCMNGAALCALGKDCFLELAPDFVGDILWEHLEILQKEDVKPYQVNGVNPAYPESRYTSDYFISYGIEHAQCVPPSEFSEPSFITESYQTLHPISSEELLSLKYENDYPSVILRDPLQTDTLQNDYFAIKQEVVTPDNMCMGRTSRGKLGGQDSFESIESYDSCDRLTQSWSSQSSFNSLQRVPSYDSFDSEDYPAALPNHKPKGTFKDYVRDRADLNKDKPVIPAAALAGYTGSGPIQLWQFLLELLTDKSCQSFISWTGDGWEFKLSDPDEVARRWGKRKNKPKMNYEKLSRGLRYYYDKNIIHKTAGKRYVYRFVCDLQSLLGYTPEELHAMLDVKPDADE
The experiment in a line: ETS1 binding intensity (PBM fluorescence), ETS1 alone (arbitrary fluorescence units); higher = stronger binding. Particulars: ETS1 concentration 1 nM; RUNX1 concentration 0 nM.
Sequence GCCTGCGCTCTTTCCGGTAGCCACAGCCTCGTCTAA displayed an ETS1 binding intensity of 1290.

GGAGGAAGAGAGGAAACGGGGGCGGCCGCAGCTTCT: the ETS1 binding intensity is 836. The result for ATTACATCCGGGCTCCGCGACACGCCCGAACCACAA reads 549.

GATACTCTTCCTGTCATCCCATCCCCACAGCCTTAG yielded an ETS1 binding intensity of 503.

Sequence TAGCAGGAAGCCGATTCGCCCTATATGCAACCACTT returned an ETS1 binding intensity of 549.

GCACAGGAAAAGCTGCTTTCCGCGTGGTAAATTCAA gave an ETS1 binding intensity of 484.

In turn, CTTCTCGCGGAAGCGGCACAAGCCGCAGTACAGCGC yielded an ETS1 binding intensity of 301.

With GTCAGGAAACACATAGTTGTGTTTAACCTCAGGAAA, the ETS1 binding intensity amounted to 466.

For the sequence GGCCCGGCCGGAAGAAGCCACCTCCCCCGCACGCGT, the ETS1 binding intensity turned out to be 2410. The same measure for ATTAAAGACTTCCGTGCAAGACCACAGCTGCCTGAC: 555. The result for GAACATGGTCTCCGCTTCCGCCGCAACCTCGGCCTT reads 525.

For CTGCCTTGCTTTTCCGGTCGCCGCGGTCCTCTGCGC, the ETS1 binding intensity worked out at 2130.

On to GTAAAAGGAAGTAAAGGCTTGGCCGGGCGCGGTGGC, for which the ETS1 binding intensity amounted to 569.

Regarding CTCCCCCCACGACTTCCCTCTGTGGCCCCGGGCCGC, the ETS1 binding intensity amounted to 677. The same measure for GGGCCCCCGGAAAGAGCTTTGACCGCTCGAGCCTGC: 456. The same measure for TGCCTCTTCCTGTGGCTGGGCTGTATCTGACCACAC: 503; for TCGCATAGCCGGGAAGCGCGGTGGAGGTTGTTGGGG: 428. For TGGGAAGGGTGAGGAGGAAGCGGTGGCCTTGCTCTG, the ETS1 binding intensity came to 604. As for GCTCGCGTCATCCTGCAGCGCCGACACCACAGACAC, the ETS1 binding intensity is 501. The result for GCTGTAGGAAATGTTATTCGCCGCGGTCAGGACAGG reads 546. Regarding GAACTGAAGAAGGCAGGAAGCCACAGGCTCCTGGGT, the ETS1 binding intensity was 1730. For the sequence TGTGAGAAGCCGGATCCTGTGGTGACCCAGTGGCCT, the ETS1 binding intensity was 409.

Regarding TGGGCACGGGAGGAAGAGGCTGGGTGGTAAACAGGA, the ETS1 binding intensity came to 467. The same measure for AGGAGTGACGAGGCGGACGTGCGGGGGCGGGGGTGT: 461; for CGCCCTCCGGAAGAGAGGGCGGACCGCGGCCGCGCA: 570; for CAGATTTCCGGCTTCTGAGGAGCTGCCCTACCACAG: 530.

AGGGAGACCGGGCCGGATTGCGGGGAGTGAGCAGGT displayed an ETS1 binding intensity of 543.

GTGCCACTGAGAGGAAGGGGGCAACCACAGTGGGAG returned an ETS1 binding intensity of 367. The same measure for GATTAAGAGGAAGTGTGTGTGATTATTACCGCTGGA: 1310; for GTGTTCAGACGGAAGCGTTATTCAGTGGTCAGAGCA: 741. The sequence TGTGCTTTGTAGTGAGGATGTGGGTGCCTGCCTCAC gave an ETS1 binding intensity of 797. As for TAGGCCGGAAAGCACCACCGTCCTCCCGCAGGCCGC, the ETS1 binding intensity was 455.

For the sequence CAACTCACATCCTCTGGCAACAACCACTAATCCACT, the ETS1 binding intensity stood at 460. Take CCAGGATGTAGTTTGGCCACTATTGAGTGGTTTGTT: the ETS1 binding intensity worked out at 448. The same measure for CCAGCCTCCCCTTTCCTGTCTGTGGCAGGAGCGTGC: 505; for CGTAGCGAGGAGCGGAAAACGCGGTAACCAAGGCGG: 732. Regarding CTCAGCGGAAGAGCGGGCCTCTGGGCCGCAGTGACC, the ETS1 binding intensity is 478. Turning to GAACCCAGGTCTGCTTCCTGTGGCCACCATCTGTGC, the ETS1 binding intensity amounted to 761. The same measure for ACTCCGCCCCTTCCGCCTGGCGGTTCCACTTCTCGG: 480. GAGATAGTCTGGAGGGGAAGTGGTTATAAGTGATAA returned an ETS1 binding intensity of 797.
